Data on ten molecules can be found in PubChem BioAssay (NCI).

Assay [1] in a line: NCI Yeast Anticancer Drug Screen. Data for the rad50 strain (AID 155).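 Note: 0% = growth of vehicle-only cultures of the same strain.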 The following applies: S. cerevisiae rad50 strain growth inhibition, stronger effect = higher value. Summed up:
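Vehicle-treated cultures provide the reference for the growth inhibition reported for compound-exposed, repair-deficient yeast.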

Assay [2] is described as follows: NCI Yeast Anticancer Drug Screen. Data for the mec2-1 strain (AID 157). The conditions noted are these: S. cerevisiae mec2-1 strain, stronger effect = higher value. The method in brief: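 Readout is yeast growth inhibition, normalised to vehicle-treated controls, in the mec2-1 strain exposed to compound.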
Assay [3] can be described thus: NCI Yeast Anticancer Drug Screen. Data for the sgs1 mgt1 strain (AID 161).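 Note: 0% = growth of cultures given vehicle only.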 The following applies: S. cerevisiae sgs1 mgt1 strain, stronger effect = higher value. The method in brief:
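This yeast growth screen uses a strain with defined DNA-repair lesions; compound-treated growth is compared with vehicle-treated growth.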

Assay [4] in a line: NCI Yeast Anticancer Drug Screen. Data for the cln2 rad14 strain (AID 165).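 Note: 0% = growth equal to vehicle treated cultures.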 The following applies: S. cerevisiae cln2 rad14 strain, stronger effect = higher value. The method in brief: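 Relative to vehicle controls, growth inhibition of compound-treated cln2 rad14 yeast was recorded.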
A short description of assay [5]: NCI Yeast Anticancer Drug Screen. Data for the bub3 strain (AID 167). The conditions noted are these: S. cerevisiae bub3 mutant strain, stronger effect = higher value. The method in brief:
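Mutant yeast screening strain plus compound; vehicle-treated cultures serve as the 0% inhibition reference.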

A short description of assay [6]: NCI Yeast Anticancer Drug Screen. Data for the mlh1 rad18 strain (AID 175). The conditions noted are these: S. cerevisiae mlh1 rad18 strain growth inhibition, stronger effect = higher value. The method in brief: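 Test agents were incubated with a yeast strain of defined genotype (DNA damage repair defect). Inhibition of growth was derived by comparison with vehicle-exposed cultures.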

Where [7] appears, read: at 5.0 µM (retest, dose inferred, filed as 0.5).
Setting [8] is: at 50.0 µM (retest, dose inferred, filed as 5.0).

About 79,000 compounds went through this panel and 15% of them were active in at least one assay; those are over-represented in the sample as a whole. Values without a mark were called inactive. Calls of active or inactive are those of the source. Cut-off read from the data, not from the text of the source: active = growth inhibition above about 70%; inactive = the rest.

On to `O=c1[nH]c2c([N+](=O)[O-])cc(Cl)cc2nc1/C=C(\O)c1ccco1`, for which the growth inhibition in assay [1] (setting [7]) is 17%; in assay [1] (setting [8]), 74% (active); in assay [1] (at 50.0 µM), 72.7% (active); in assay [2] (setting [7]), -5%; in assay [2] (setting [8]), 44%; in assay [2] (at 50.0 µM) it was 56.1%. The growth inhibition in assay [3] (setting [7]) was 1%; in assay [3] (setting [8]), 54%; in assay [3] (at 50.0 µM) it was 84.2% (active); in assay [4] (setting [7]) it was -1%; in assay [4] (setting [8]), 62%; in assay [4] (at 50.0 µM) it was 59%. For the same molecule, the growth inhibition in assay [5] (setting [7]) was 4%; in assay [5] (setting [8]), 66%; in assay [5] (at 50.0 µM) it was 32.6%; in assay [6] (setting [7]) it was -4%; in assay [6] (setting [8]), 70% (active); in assay [6] (at 50.0 µM), 80% (active).
Consider `CCCCCCCCCCS(=O)(=O)Nc1ccc(C(=O)NN)cc1`, for which the growth inhibition was 60% in assay [1] (setting [7]); 83% (active) in assay [1] (setting [8]); 92.6% (active) in assay [1] (at 50.0 µM); 29% in assay [2] (setting [7]); 48% in assay [2] (setting [8]); 71% (active) in assay [2] (at 50.0 µM). The growth inhibition in assay [3] (setting [7]) is 42%; in assay [3] (setting [8]), 82% (active); in assay [3] (at 50.0 µM), 89.5% (active); in assay [4] (setting [7]) it was 54%; in assay [4] (setting [8]), 80% (active); in assay [4] (at 50.0 µM), 91% (active). Moreover, the growth inhibition in assay [5] (setting [7]) was 48%; in assay [5] (setting [8]) it was 82% (active); in assay [5] (at 50.0 µM), 79% (active); in assay [6] (setting [7]), 69%; in assay [6] (setting [8]) it was 87% (active); in assay [6] (at 50.0 µM), 92.7% (active).
As to `c1ccc(Cn2nnnc2-c2ccccc2)cc1`, the growth inhibition in assay [1] (setting [7]) was -151%; in assay [1] (setting [8]) it was -125%; in assay [1] (at 50.0 µM) it was 23.8%; in assay [2] (setting [7]), -53%; in assay [2] (setting [8]) it was -43%; in assay [2] (at 50.0 µM), 43.5%. The growth inhibition is -66% in assay [3] (setting [7]); -61% in assay [3] (setting [8]); 1.75% in assay [3] (at 50.0 µM); -55% in assay [4] (setting [7]); -33% in assay [4] (setting [8]); 80.5% (active) in assay [4] (at 50.0 µM). Besides, the growth inhibition in assay [5] (setting [7]) is -70%; in assay [5] (setting [8]) it was -57%; in assay [5] (at 50.0 µM), 5.45%; in assay [6] (setting [7]), -147%; in assay [6] (setting [8]), -89%; in assay [6] (at 50.0 µM), 14.3%.
Turning to `CCc1cccc(C)c1NC(=O)C(=O)C(C#N)c1ccc(C)cc1` (stereo not given), the growth inhibition in assay [1] (setting [7]) is -3%; in assay [1] (setting [8]) it was 27%; in assay [1] (at 50.0 µM), 28.5%; in assay [2] (setting [7]) it was 0%; in assay [2] (setting [8]), 5%; in assay [2] (at 50.0 µM), 13.2%. Also, the growth inhibition in assay [3] (setting [7]) is -25%; in assay [3] (setting [8]) it was -1%; in assay [3] (at 50.0 µM), 17.9%; in assay [4] (setting [7]) it was 8%; in assay [4] (setting [8]) it was 18%; in assay [4] (at 50.0 µM), 13.7%. The growth inhibition in assay [5] (setting [7]) is -4%; in assay [5] (setting [8]), 39%; in assay [5] (at 50.0 µM) it was 16.1%; in assay [6] (setting [7]), 13%; in assay [6] (setting [8]) it was 24%; in assay [6] (at 50.0 µM), 23.9%.
With `Oc1[nH]c2ccccc2c1N=NC(=S)N1CCCC1`, the growth inhibition in assay [1] (setting [7]) was 15%; in assay [1] (setting [8]), 65%; in assay [1] (at 50.0 µM), 33.5%; in assay [2] (setting [7]), 5%; in assay [2] (setting [8]), 64%; in assay [2] (at 50.0 µM), 58.6%. The growth inhibition in assay [3] (setting [7]) was 7%; in assay [3] (setting [8]) it was 42%; in assay [3] (at 50.0 µM) it was 54.6%; in assay [4] (setting [7]), 11%; in assay [4] (setting [8]), 48%; in assay [4] (at 50.0 µM), 55%. The growth inhibition in assay [5] (setting [7]) was 26%; in assay [5] (setting [8]) it was 74% (active); in assay [5] (at 50.0 µM), 61.6%; in assay [6] (setting [7]), 13%; in assay [6] (setting [8]), 68%; in assay [6] (at 50.0 µM), 57.8%.
As to `O=S1(=O)c2ccccc2C(Br)C1Br` (stereo not given), the growth inhibition is 31% in assay [1] (setting [7]); 98% (active) in assay [1] (setting [8]); 99.2% (active) in assay [1] (at 50.0 µM); 30% in assay [2] (setting [7]); 99% (active) in assay [2] (setting [8]); 99.5% (active) in assay [2] (at 50.0 µM). The growth inhibition in assay [3] (setting [7]) was 27%; in assay [3] (setting [8]), 99% (active); in assay [3] (at 50.0 µM), 58.4%; in assay [4] (setting [7]) it was 22%; in assay [4] (setting [8]), 99% (active); in assay [4] (at 50.0 µM), 99% (active). For the same molecule, the growth inhibition in assay [5] (setting [7]) was 25%; in assay [5] (setting [8]) it was 98% (active); in assay [5] (at 50.0 µM) it was 99.6% (active); in assay [6] (setting [7]), 56%; in assay [6] (setting [8]), 99% (active); in assay [6] (at 50.0 µM), 99.3% (active).
In the case of `O=[N+]([O-])c1ccccc1C1CN=NN1c1ccccc1` (stereo not given), the growth inhibition in assay [1] (setting [7]) is -9%; in assay [1] (setting [8]), 47%; in assay [1] (at 50.0 µM), -0.9%; in assay [2] (setting [7]), -2%; in assay [2] (setting [8]), 25%; in assay [2] (at 50.0 µM), 17.9%. Besides, the growth inhibition in assay [3] (setting [7]) was -1%; in assay [3] (setting [8]), 33%; in assay [3] (at 50.0 µM) it was 38.2%; in assay [4] (setting [7]) it was -14%; in assay [4] (setting [8]), 32%; in assay [4] (at 50.0 µM), -11.3%. In addition, the growth inhibition in assay [5] (setting [7]) is -3%; in assay [5] (setting [8]) it was 61%; in assay [5] (at 50.0 µM) it was 85.5% (active); in assay [6] (setting [7]), 0%; in assay [6] (setting [8]), 37%; in assay [6] (at 50.0 µM) it was 24.9%.
`CN1C(=O)C(C2C(=O)N(C)C(=O)N(C)C2=O)C(=O)N(C)C1=O`: the growth inhibition in assay [1] (setting [7]) is 13%; in assay [1] (setting [8]), -3%; in assay [1] (at 50.0 µM), 2.95%; in assay [2] (setting [7]), 2%; in assay [2] (setting [8]) it was 0%; in assay [2] (at 50.0 µM), 0.9%. The growth inhibition in assay [3] (setting [7]) was 0%; in assay [3] (setting [8]), -11%; in assay [3] (at 50.0 µM), 12.2%; in assay [4] (setting [7]), 2%; in assay [4] (setting [8]), 4%; in assay [4] (at 50.0 µM) it was 39.4%. Also, the growth inhibition was 0% in assay [5] (setting [7]); -2% in assay [5] (setting [8]); -2.2% in assay [5] (at 50.0 µM); 1% in assay [6] (setting [7]); -2% in assay [6] (setting [8]); 8.55% in assay [6] (at 50.0 µM).
Take `CC(=O)OC1COC(n2nnc(C#N)c2C#N)C(OC(C)=O)C1OC(C)=O` (stereo not given): the growth inhibition in assay [1] (setting [7]) was 4%; in assay [1] (setting [8]), 9%; in assay [1] (at 50.0 µM) it was 93.7% (active); in assay [2] (setting [7]), -7%; in assay [2] (setting [8]), 2%; in assay [2] (at 50.0 µM) it was 82.4% (active). Moreover, the growth inhibition was 1% in assay [3] (setting [7]); 4% in assay [3] (setting [8]); 94.7% (active) in assay [3] (at 50.0 µM); 3% in assay [4] (setting [7]); 4% in assay [4] (setting [8]); 83% (active) in assay [4] (at 50.0 µM). Moreover, the growth inhibition in assay [5] (setting [7]) is 1%; in assay [5] (setting [8]), 4%; in assay [5] (at 50.0 µM), 89.3% (active); in assay [6] (setting [7]), 0%; in assay [6] (setting [8]), 27%; in assay [6] (at 50.0 µM), 91.8% (active).
`O=C(O)c1ccccc1-c1c2cc([N+](=O)[O-])c(=O)c(Br)c-2oc2c(Br)c(O)c([N+](=O)[O-])cc12`: the growth inhibition was 27% in assay [1] (setting [7]); 91% (active) in assay [1] (setting [8]); 77.5% (active) in assay [1] (at 50.0 µM); 29% in assay [2] (setting [7]); 93% (active) in assay [2] (setting [8]); 82.1% (active) in assay [2] (at 50.0 µM). Moreover, the growth inhibition in assay [3] (setting [7]) was 25%; in assay [3] (setting [8]), 66%; in assay [3] (at 50.0 µM) it was 62%; in assay [4] (setting [7]), 34%; in assay [4] (setting [8]), 66%; in assay [4] (at 50.0 µM), 88.5% (active). Moreover, the growth inhibition was 32% in assay [5] (setting [7]); 75% (active) in assay [5] (setting [8]); 66.5% in assay [5] (at 50.0 µM); 42% in assay [6] (setting [7]); 96% (active) in assay [6] (setting [8]); 72.1% (active) in assay [6] (at 50.0 µM).
